# Screens (PubChem BioAssay)
# This excerpt belongs to a sample that is enriched for hits.
# LmPK inhibitor = qHTS Assay for Inhibitors of Leishmania Mexicana Pyruvate Kinase (LmPK); AID 1721, 2009; Potency, µM (top dose mostly 57.5 µM), without a hit: at the top dose activity change, negative = inhibition, usual class: inhibitors; Q27686; actives 0.37% (n = 290,000); purified LmPK, Kinase-Glo ATP luminescence, 1 h; also: potency is read from the fitted curve at half-maximal effect; % is scaled to controls: 0 for no effect and ±100 for the full control effect
#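 Purified LmPK (0.1 nM) converted ADP (0.1 mM) to ATP with PEP (0.5 mM) in imidazole buffer pH 7.2 with KCl and MgCl2, 1 h at room temperature. ATP was read by Kinase-Glo luminescence; data normalized to uninhibited and no-enzyme controls.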
# Giardia FBPA inh = qHTS Assay for Inhibitors of Fructose-1,6-bisphosphate Aldolase from Giardia Lamblia; AID 2451, 2010; A8B2U2; Potency, µM (series often up to 59.6 µM), for the others: top-dose activity, negative = inhibition, most hits filed as inhibitors; actives 0.71% (n = 290,000); purified Giardia FBPA; also: potency is read from the fitted curve at half-maximal effect; % is scaled to controls: 0 for no effect and ±100 for the full control effect; nearly all actives have a fitted effect of over 55% in size
# Target sequence (A8B2U2 whole entry, looked up): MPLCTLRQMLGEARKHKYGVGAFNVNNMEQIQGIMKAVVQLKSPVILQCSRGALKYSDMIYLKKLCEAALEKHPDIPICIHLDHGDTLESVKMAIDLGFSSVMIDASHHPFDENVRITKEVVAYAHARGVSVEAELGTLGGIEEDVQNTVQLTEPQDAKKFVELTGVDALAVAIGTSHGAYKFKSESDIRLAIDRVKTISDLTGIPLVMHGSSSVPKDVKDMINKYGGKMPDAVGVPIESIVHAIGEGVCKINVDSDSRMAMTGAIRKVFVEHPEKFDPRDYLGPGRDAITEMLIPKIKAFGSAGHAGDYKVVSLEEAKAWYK
#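 Giardia FBPA (40 nM reagent) was preincubated 10 min at RT with compound (up to 57.5 uM final), then substrate plus GAPDH/TPI/NAD/arsenate coupling system with diaphorase/resazurin was added; resorufin fluorescence (525/598 nm) was read after 20 min.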
# Shiga inhibitor = A qHTS for Small Molecule Inhibitors of Shiga Toxin. Vero cells, Shiga toxin protein synthesis inhibition reporter. inhibition, % at 38.7 µM. actives 9.2% (n = 290,000); in the data active = inhibition mostly above about 28%, no sharp cut-off; inactive = mostly below about 43%; also: 0% is about no effect
# CHX counter = Cycloheximide Counterscreen for Small Molecule Inhibitors of Shiga Toxin; AID 2314, 2010; max response, %; cell reporter, cycloheximide protein synthesis inhibition counterscreen; actives 12% (n = 300,000); in the data active = max response mostly above about 13%, no sharp cut-off; inactive = mostly below about 14%; also: read at 38.3 µM for the half of the compounds with a filed dose; 0% is about no effect
# TbPYK inhibitor = qHTS of Trypanosoma Brucei Inhibitors. actives 0.12% (n = 410,000). TbPYK enzyme, Kinase-Glo Plus ATP luminescence, 45 min. AID 624173, 2012. Potency, µM (titrated, usually from 76.8 µM), inactives show top-dose activity, negative = inhibition, actives largely listed as inhibitors; also: potency is read from the fitted curve at half-maximal effect; % is scaled to controls: 0 for no effect and ±100 for the full control effect; nearly all actives have a fitted effect of over 50% in size
#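 Screened from lowest to highest concentration, compounds were pinned into TbPYK/substrate mixtures, and ADP (130 uM final) was added. Plates sat at room temperature for 45 min prior to Kinase-Glo Plus detection by luminescence.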
# Sm TGR inh = qHTS Assay for the Inhibitors of Schistosoma Mansoni Peroxiredoxins; Schistosoma mansoni thioredoxin glutathione reductase (TGR), Q962Y6; purified TGR, DTNB reduction, TNB absorbance 405 nm; Potency, µM (top dose mostly 114 µM), for the others: at the highest dose activity change, negative = inhibition, usual class: inhibitors; actives 3% (n = 360,000); also: potency is read from the fitted curve at half-maximal effect; % is scaled to controls: 0 for no effect and ±100 for the full control effect; nearly all actives have a fitted effect of over 60% in size
#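 TGR 20 nM + NADPH 100 uM (dispensed conc.), cpd preinc 15 min RT; start with NADPH (500 uM addition) then DTNB (15 mM addition). Kinetic TNB absorbance, 405 nm filter. Four-parameter Hill fit across titration.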
# * hit, by the source's call; ? = inconclusive; . = not tested or not shown; ! = a repeat was not active; [ ] = another dose, or the depositor's remark. Unless noted, calls follow the shape of the dose curve; as a rule, active = well fitted curve in the direction sought with a large enough effect; inconclusive = small, poorly fitted or top-dose-only effect, or another doubt; inactive = no such curve, though single readings can be large; an effect the other way counts as inactive or inconclusive.
SMILES,LmPK inhibitor,Giardia FBPA inh,Shiga inhibitor,CHX counter,TbPYK inhibitor,Sm TGR inh
CC(C)(C)c1cc(C(=O)NNc2ccc(OC(F)(F)F)cc2)n(Cc2ccccc2)n1,2%,-1%,3,3,-1%,1%
Cc1ccc(Cc2c(-c3ccc(F)cc3)nc3c(Cl)cc(C(F)(F)F)cn23)cc1,.,.,.,.,7%,.
O=C(CSc1nnc(-c2cc3ccccc3cc2O)n1Cc1ccco1)c1ccc(F)cc1,9%,-2%,-9,-5,-9%,-33%
COc1cc(NS(=O)(=O)c2cc(NC(C)=O)ccc2OC)c(OC)cc1NC(=O)c1ccccc1,.,.,.,.,2%,.
Cc1ccnc(NC(=O)CS(=O)(=O)c2ccccc2)c1,-3%,7%,89*,13,-1%,0%
COc1ccc(/C=N\NC(=O)c2ccccc2OC)cc1COc1c(F)c(F)c(F)c(F)c1F,-5%,1%,19,12*,-2%,4%
Cc1cccc(C(=O)N(Cc2ccco2)Cc2ccccc2F)c1,.,.,.,.,2%,0%
Oc1ccccc1-c1nc2cnccn2c1Nc1ccc2c(c1)OCCO2,0%,9%,51*,30*,2%,5%
Oc1c(CN2CCOCC2)cc(COCc2ccccc2)c2cccnc12,0%,-30%,26,28*,-23%,45µM*
O=C1CC(c2ccco2)CC2=C1C(c1cccnc1)n1nc(C(F)(F)F)nc1N2 (stereo not given),.,.,-2,-6,.,.
Cc1cc(C)c(S(=O)(=O)c2ccccc2)c(N(C)C)n1,-2%,-6%,-12,-5,-14%,19%
CO/N=C(/C(=O)N[C@@H]1C(=O)N2C(C(=O)O)=C(CSc3cnns3)CS[C@H]12)c1csc(N)n1,.,.,.,.,-3%,.
Cc1ccc(CS(=O)Cc2ccc(C(=O)NC3CCC(C)CC3)o2)cc1 (stereo not given),-3%,7%,15,6,-2%,?
CCOc1cc(/C=N/O)ccc1OCc1ccc(F)cc1,2%,-18%,65*,10,-24%,-12%
COc1cccc(/C=C2\N=C(c3cncc(Br)c3)OC2=O)c1,-1%,11%,-4,25*,-11%,-8%
CCc1cccc(CC)c1N(COC)C(=O)Cn1c(C)nc2ccccc21,.,.,.,.,?,0%
CCCCn1cc(S(=O)(=O)c2ccc(OC)cc2)c(=O)c2cc(CC)ccc21,.,.,.,.,-4%,3%
O=C(Nc1nccs1)c1ccc[nH]c1=O,0%,-5%,.,25*,-2%,-2%
CCC(=O)Nc1ccc(-c2cc3ccccc3oc2=O)cc1,-2%,0%,107*,38*,-2%,.
CN(c1ccc(C(=O)NCCSC(C)(C)C)cc1)S(C)(=O)=O,0%,0%,140*,37*,-2%,9%
CCOc1ccc(CCNC(=O)COC(=O)CNS(=O)(=O)c2ccc(NC(C)=O)cc2)cc1OCC,.,.,.,.,-6%,-2%
Cc1ccc(Sc2cc(C)nc(-c3ccccn3)n2)cc1,0%,9%,46,31*,1%,4%
N#Cc1ccc(C(=O)NC2=NCCS2)cc1,1%,6%,104*,34*,-1%,14%
Cc1cc(C)n(CCc2nc(-c3ccc(-c4ccccc4)cc3)cs2)n1,-1%,0%,88*,58*,-3%,5%
COc1ccc(/C=C\C(=O)NCC(=O)N/N=C/c2ccc(O)cc2O)cc1,5%,20%,31,-1,-4%,0%
SMILES,LmPK inhibitor,Giardia FBPA inh,Shiga inhibitor,CHX counter,TbPYK inhibitor,Sm TGR inh
O=C(CCCOc1ccc(Cl)cc1)N1CCCCC1,-14%,7%,85*,40*,5%,-1%
CCn1c(-c2ccc3[nH]c(C)c(C)c3c2)n[nH]c1=S,28µM*,0%,-13,-5,?,17%
CCc1ccc(C(=O)CN(C#N)c2nc(C)cc(C)n2)cc1,-5%,8%,25,4,3%,8%
O=C1C=C(N(CCO)Cc2ccccc2)c2ccccc2C1=O,-9%,0.35µM*,-13,-1,-5%,?
CCCCc1nn2c(=O)cc(COC(=O)c3ccccc3C)nc2s1,.,.,.,.,2%,0%
O=C(NCCNc1ccccc1[N+](=O)[O-])c1cc(F)c(F)cc1Cl,-9%,3%,154*,50*,-7%,4%
C[C@H](NC(=O)[C@@H](Cc1c[nH]c2ccccc12)NC(=O)[C@@H](N)Cc1cnc[nH]1)C(=O)N[C@@H](Cc1c[nH]c2ccccc12)C(=O)N[C@H](Cc1ccccc1)C(=O)N[C@@H](CCCCN)C(N)=O,.,7%,-3,-3,.,.
O=C(COC(=O)C(Cc1ccccc1)NC(=O)c1ccccc1)c1ccccc1 (stereo not given),1%,0%,37*,24*,3%,-2%
Cc1ccc(C(=O)Nc2nccc(-c3cccs3)n2)cc1,0%,-11%,19,28*,6%,-25%
CC(=O)Nc1ccc(N2C(=O)CC(Sc3nc4ccccc4s3)C2=O)cc1 (stereo not given),2%,-4%,8,8,3%,.
C=CCc1c(C)nc2c(-c3ccccc3)cnn2c1N1CCOCC1,-6%,13%,84*,58*,-6%,9%
O=C(C1=C[C@H](c2ccc3c(c2)OCO3)C[C@H](OCCCCO)O1)N1CCOCC1,5%,9%,-6,7,-1%,?
CC1=C(c2ccc(C)c(C)c2)S(=O)(=O)N=C1N1CCC(C(=O)Nc2cccc(F)c2)CC1,.,.,.,.,4%,-2%
O=C(COc1ccccc1F)N1c2ccccc2CCc2ccccc21,6%,-11%,-10,-3,12%,-13%
Cc1ccccc1Nc1nc(N)nc(COc2ccc(C#N)cc2)n1,-7%,0%,-11,-6,-2%,-14%
COc1ccc(/C=C/c2cc(C(F)(F)F)on2)cc1,1%,-1%,64*,40*,-4%,0%
O=S(=O)(Nc1ccc2c(c1)oc1ccccc12)N1CCCC1,3%,-6%,22,20*,-1%,8%
C=C1C(=O)O[C@@H]2C[C@@H](C)[C@H]3C=CC(=O)[C@]3(O)C[C@@H]12,1%,7%,29,14*,-2%,35µM*
Cc1ccc(Nc2nc(N)nc(CSc3nnc(-c4ccncc4)o3)n2)cc1,1%,3%,48*,14*,-2%,9%
COc1ccc(-c2nc(S(=O)(=O)c3ccc(Cl)cc3)c(N3CCCCCC3)o2)cc1,.,.,.,.,1%,22µM*
CCOc1ccc(C(C)=O)cc1COC(=O)C(C)N=C1NS(=O)(=O)c2ccccc21 (stereo not given),2%,5%,-4,-7,0%,20µM*
CCOc1ccccc1N(CC)C(=O)c1nn(C)c2c1CSc1ccccc1-2,14%,-16%,-4,2,2%,-16%
